Measured values published in PubChem BioAssay AID652057 (Broad Institute, 2013).
Among all 1,400 compounds or so, about 1,000 (71%) were called active. The rule behind the calls is not given here. The set was probably picked from earlier hits. These entries were drawn from the full list. Results with a measured potency or affinity are listed apart.

Test: inhibitors of HIV Env-driven cell fusion, dose response, cherry-pick (AID 652057)
Conditions: HeLa-JRFL Env/CEM21 cell fusion, luciferase; series mostly up to 35 µM

Activity change, negative = inhibition, inactive:
COc1ccc(N2CCN(C(=O)C3CCC(Cn4c(=S)[nH]c5ccccc5c4=O)CC3)CC2)cc1 (configuration not stated)
C[C@@H]1CN([C@H](C)CO)S(=O)(=O)c2ccc(C#Cc3cccc(F)c3)cc2O[C@@H]1CN(C)C(=O)CN1CCOCC1
Cc1[nH]c2ccccc2c1/C=N\NC(=O)c1ccccc1Cl
CCn1c(/C=C/N(C)c2ccccc2)[n+](CC)c2ccc(Cl)cc21
O=C(C[C@H]1C[C@H]2c3cc(NC(=O)C4CCC4)ccc3O[C@H]2[C@H](CO)O1)NCc1ccc2c(c1)OCO2
Cc1nc2ccccc2c2oc(C(=O)NCc3ccc4c(c3)OCO4)cc12
O=C(Nc1cc2c3c(c1)CC(=O)N3CCC2)c1ccc(Cl)cc1
COC(=O)[C@]12CCCCC=C1N(Cc1ccco1)C(=O)[C@H](CC(=O)NCCc1ccccc1OC)C2
Cc1nn(C)c(Cl)c1NC(=O)OCc1ccc(Cl)cc1Cl
COc1ccc(CCNC(=O)COC(=O)c2cccn2C)cc1
O=C(Nc1cccn(Cc2c(Cl)cccc2Cl)c1=O)c1ccc(Cl)cc1
O=C(c1ccccc1F)N1CCN(Cc2cccc(Cl)c2)CC1
COc1ccccc1S(=O)(=O)Cc1ccc(C(=O)N2CCN(c3cccc(Cl)c3)CC2)o1
CNC[C@H]1Oc2c(NC(=O)Nc3ccc4c(c3)OCO4)cccc2C(=O)N([C@H](C)CO)C[C@@H]1C
Cc1ccc(NC(=O)c2ccc(OCC3CCCO3)cc2)cc1Cl (configuration not stated)
Cn1c(CN2CCCCC2)nc2cc(NC(=O)c3ccc(Cl)cc3)ccc21
O=C(COc1ccc(-n2cnnn2)cc1)Nc1ccc(F)c(F)c1
COC(=O)[C@H](Cc1ccccc1)NC(=O)Cn1cnc(C(=O)Nc2ccc(C)c(C)c2)n1
CCOc1ccc(-c2cc(CCCC(=O)Nc3cccc(OC)c3)no2)cc1
O=C(Cc1ccc(Cl)cc1Cl)Nc1ccncc1
C[C@@H]1CN([C@@H](C)CO)C(=O)c2cc(NS(=O)(=O)c3ccccc3)ccc2O[C@H]1CN(C)Cc1ccc(Oc2ccccc2)cc1
Cc1onc(-c2ccccc2)c1C(=O)NC(=S)NNC(=O)c1ccc(O)cc1
Cc1onc(-c2ccccc2)c1C(=O)Nc1ccc(Br)cc1Cl
O=C(C[C@@H]1C[C@@H]2c3cc(NC(=O)C4CCC4)ccc3O[C@@H]2[C@@H](CO)O1)NCC(F)(F)F
Cc1ccc(S(=O)(=O)N(C)c2ccc(C(=O)N3CCN(Cc4ccc5c(c4)OCO5)CC3)cc2)cc1
c1ccc2c(c1)OCC(CNc1ncnc3nc[nH]c13)O2 (configuration not stated)
Cc1nc2sc(C(c3ccco3)N3CCC(Cc4ccccc4)CC3)c(O)n2n1 (configuration not stated)
N#Cc1c(NCc2ccccc2)ccnc1NCc1cccnc1
Cc1cc(C)c(CN2CCN(C(=O)Cn3cnc4c(NCc5ccccc5)ncnc43)CC2)c(C)c1
C[C@@H]1CN([C@@H](C)CO)C(=O)c2cc(C3=CCCC3)cnc2O[C@@H]1CN(C)Cc1ccc(C(=O)O)cc1
C[C@H]1CN([C@@H](C)CO)C(=O)c2cccc(NC(=O)Nc3ccc(C(F)(F)F)cc3)c2O[C@H]1CN(C)S(=O)(=O)c1ccccc1
Cc1cc(C(=O)NC2CCCc3c2cnn3-c2ccc(C(C)(C)C)cc2)nn1C (configuration not stated)
c1coc(CNc2c3c(nc4ccccc24)CCC3)c1
C[C@H](CO)N1C[C@H](C)[C@@H](CN(C)S(=O)(=O)c2ccc(F)cc2)Oc2ccc(NS(=O)(=O)c3cn(C)cn3)cc2CC1=O
O=C(c1cc(COc2cccc(C(F)(F)F)c2)on1)N1CCC(c2ccncc2)CC1
CCC(=O)N(C)C(c1ccccc1Cl)c1nnnn1-c1c(C)cccc1C (configuration not stated)
O=C(c1ccc(S(=O)(=O)Nc2ccc(F)cc2)cc1)N1CCN(C(=O)c2ccco2)CC1
Cc1cc(C)nc(/N=C(\N)Nc2ccc(CC(=O)OC(C)C)cc2)n1
O=C(Nc1ccc(CN2CCOCC2)cc1)c1ccc(-c2cccc(Cl)c2)o1
C#CCn1c(=O)c2c(ncn2C)n(C)c1=O
CCNC(=O)C[C@@H]1CC[C@@H]2[C@@H](COc3ccc(NC(=O)Cc4cccs4)cc3C(=O)N2C)O1
CCNC(=O)C[C@H]1CC[C@@H]2[C@@H](COc3ccc(NC(=O)Cc4cccs4)cc3C(=O)N2C)O1
COCC(=O)Nc1ccc2c(c1)C(=O)N(C)[C@H]1CC[C@H](CC(=O)NC3CCCC3)O[C@H]1CO2
Cc1nn(C)cc1NC(=O)C[C@H]1CC[C@@H]2[C@@H](COc3ccc(NC(=O)C4CCC4)cc3C(=O)N2C)O1
CCNC(=O)Nc1ccc2c(c1)C(=O)N(C)[C@@H]1CC[C@@H](CC(=O)NCC3CCCCC3)O[C@@H]1CO2
CN1C(=O)c2cc(NC(=O)NC3CCCC3)ccc2OC[C@@H]2O[C@H](CC(=O)NC3CCC3)CC[C@@H]21
COc1ccc(OC)c(NC(=O)COc2ccc3c(c2)CCC3)c1
Cc1ccc(S(=O)(=O)N(C)C[C@@H]2Oc3ccc(NS(=O)(=O)c4ccc(Cl)cc4)cc3C(=O)N([C@@H](C)CO)C[C@H]2C)cc1
Cc1ccc(S(=O)(=O)Nc2ccc3c(c2)C(=O)N([C@H](C)CO)C[C@@H](C)[C@H](CN(C)S(=O)(=O)c2ccc(F)cc2)O3)cc1
CCNC1CCC(Nc2ccnc3cc(Cl)ccc23)CC1 (configuration not stated)
CC(=O)Nc1ccc(C(=O)OCC(=O)NC(=O)NCc2ccccc2)cc1
COc1ccc(NS(=O)(=O)c2cccc(C(=O)NNC(=O)CNC(=O)c3ccc(C)cc3)c2)cc1
Cc1ccc(-n2nnnc2SCn2nnc3ccccc3c2=O)c(C)c1
COc1ccccc1CN(C)C(=O)CN1CCN(C(=O)c2cccs2)CC1
C[C@@H]1CN([C@@H](C)CO)S(=O)(=O)c2ccc(-c3ccc(F)cc3)cc2O[C@H]1CN(C)C(=O)C1CCCCC1
CC(=O)OC1c2ccccc2C(=O)N1c1ccccc1C (configuration not stated)
CNC[C@H]1Oc2c(NC(=O)Nc3cccc4ccccc34)cccc2C(=O)N([C@H](C)CO)C[C@H]1C
Cc1sc2ncnc(N3CCN(S(=O)(=O)c4ccc(Br)cc4)CC3)c2c1C
COc1cc(-c2cc(OC)c(O)c(OC)c2)cc(OC)c1O
O=C(Nc1ccc(F)cc1)Nc1ccc2c(c1)[C@@H]1C[C@H](CC(=O)N3CCCCC3)O[C@H](CO)[C@@H]1O2
COC(=O)C[C@H]1C=C[C@H](NC(=O)c2ccccn2)[C@@H](CO)O1
O=C(C[C@@H]1C=C[C@@H](NC(=O)c2ccccc2)[C@H](CO)O1)NCc1ccc(Oc2ccccc2)cc1
COc1ccc(CCCC(=O)NCCc2ccccc2)c(C)c1
COc1ccccc1-c1c(-c2ccc(O)cc2O)n[nH]c1C(F)(F)F
COCc1[nH]nc2c1C(c1ccc(F)cc1)N(Cc1ccccc1)C2=O (configuration not stated)
CCCCn1c(CN(C)Cc2ccccc2)nc2c1c(=O)n(C)c(=O)n2C
C=CCNc1nc2c(c(=O)n(C)c(=O)n2C)n1CCCCCC
CNc1nc2c(c(=O)n(C)c(=O)n2C)n1Cc1ccccc1
CC(C)NC(=O)N(C)C[C@@H]1Oc2ccc(NC(=O)C3CC3)cc2CC(=O)N([C@@H](C)CO)C[C@@H]1C
CC(C)NC(=O)N(C)C[C@@H]1Oc2ccc(NC(=O)C3CC3)cc2CC(=O)N([C@H](C)CO)C[C@H]1C
Cc1cc(Oc2ccc(C#N)cc2)nc(NCc2ccccc2)n1
c1ccc(CSc2nnc([C@@H]3CCCN3)o2)cc1
COc1ccc(/C(C)=N/NC(=O)c2cccc(S(=O)(=O)N3CCCC3)c2)c(O)c1 -20.9% [at 8 µM]
CCCCCn1c(C(C)NC(=O)CCC)nc2ccccc21 (configuration not stated)
COc1ccc(C(O)c2nc3ccccc3n2C)cc1OC (configuration not stated)
CCN1CCN(S(=O)(=O)c2ccc(Cl)c(C(=O)Nc3ccccc3N3CCCC3)c2)CC1
CCNc1ncnc2c1cnn2C1CCCO1 (configuration not stated)
CCOc1ccccc1CNc1ncnc2ccc(-c3c(C)noc3C)cc12
Nc1ccc(O)cc1C(=O)OCC(=O)c1ccc(C2CCCCC2)cc1
Cc1nc2ccccc2n1CC(=O)NCc1ccccc1
CC(C)CN(C(=O)c1ccc(S(=O)(=O)N2CCCCC2)cc1)C1CCS(=O)(=O)C1 (configuration not stated)
CCCCCCCCCCOC(=O)Cn1c(COc2ccccc2OC)[n+](C)c2ccccc21
CNC[C@@H]1Oc2c(N)cccc2C(=O)N([C@@H](C)CO)C[C@@H]1C
Cc1ccc(-n2ncc3c(N4CCN(c5ccccc5)CC4)ncnc32)c(C)c1
Cc1ccc2c(c1)c1c3n2CCN(CC(N)=O)C3CCC1 (configuration not stated)
O=C(Nc1ccncc1)c1ccc(Cl)c(S(=O)(=O)N2CCc3ccccc32)c1
CC(OC(=O)c1ccc(NC(=O)CC#N)cc1)C(=O)NCCC1=CCCCC1 (configuration not stated)
CC(=O)c1c(C)[nH]c(C(=O)OCC(=O)Nc2c(C)cccc2C)c1C
CC(=O)c1c(C)[nH]c(C(=O)OCCCCN2C(=O)c3ccccc3C2=O)c1C
COc1ccc(S(=O)(=O)N2CCCCC2)cc1NC(=O)CCCOc1ccc(C)cc1
COc1ccc(S(=O)(=O)N2CCCCC2)cc1NC(=O)CN(Cc1ccco1)Cc1ccco1
COc1ccccc1C(=O)Nc1ccc2c(c1)OC[C@H](C)N(C(C)=O)C[C@H](C)[C@H](OC)CN(C)C2=O
